# Assays:
# Experiment in all cases: universal protein binding microarray (PBM); transcription factors of Arabidopsis thaliana; high values mean tight binding
# Conditions in all cases: protein: recombinant; tags: GST; chain copies: 2; dsDNA, one strand shown
# GST-ANAC092(1-176) = target: T1, GST-ANAC092(1-176) (Arabidopsis thaliana, UniProt Q9FKA0 1-176)
# T1 sequence: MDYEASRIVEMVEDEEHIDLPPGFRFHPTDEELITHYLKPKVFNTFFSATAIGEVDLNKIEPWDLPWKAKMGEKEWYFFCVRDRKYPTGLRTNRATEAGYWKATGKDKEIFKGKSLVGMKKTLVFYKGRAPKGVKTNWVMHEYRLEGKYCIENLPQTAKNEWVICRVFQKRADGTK
# Summary of the method: (§1)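 Each value is a normalised enrichment score (E-score) describing binding. The GST-tagged proteins, NAC-domain, full-length or DNA-binding-domain, were induced in cells (zinc-finger proteins with zinc acetate added) and purified on glutathione–Sepharose 4B. They were applied at 200 to 500 nM final, in duplicate, to double-stranded custom all-10-mer Agilent 4 × 180K arrays, and gapped and ungapped 8-mers were scored.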
# GST-NTL6(1-168) = GST-NTL6(1-168) (Arabidopsis thaliana, UniProt Q9SCK6 1-168)
# Sequence of GST-NTL6(1-168) (Q9SCK6 1-168): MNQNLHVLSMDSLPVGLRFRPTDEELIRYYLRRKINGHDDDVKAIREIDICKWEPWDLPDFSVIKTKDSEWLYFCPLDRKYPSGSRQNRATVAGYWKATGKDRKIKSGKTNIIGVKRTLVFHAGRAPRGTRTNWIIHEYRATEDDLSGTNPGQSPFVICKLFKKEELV
# Summary of the method: as §1
# GST-ANAC055(1-171) = target: T2, GST-ANAC055(1-171) (Arabidopsis thaliana, UniProt Q9LDY8 1-171)
# T2 sequence: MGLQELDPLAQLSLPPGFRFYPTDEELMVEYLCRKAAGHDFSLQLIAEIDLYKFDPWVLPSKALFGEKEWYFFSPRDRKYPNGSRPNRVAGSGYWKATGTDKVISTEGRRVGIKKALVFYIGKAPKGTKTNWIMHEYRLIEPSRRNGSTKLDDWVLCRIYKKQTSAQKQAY
# Summary of the method: as §1
# GST-ATAF1 NAC domain = target: T3, GST-ATAF1 NAC domain (Arabidopsis thaliana, UniProt Q39013 7-158)
# T3 sequence: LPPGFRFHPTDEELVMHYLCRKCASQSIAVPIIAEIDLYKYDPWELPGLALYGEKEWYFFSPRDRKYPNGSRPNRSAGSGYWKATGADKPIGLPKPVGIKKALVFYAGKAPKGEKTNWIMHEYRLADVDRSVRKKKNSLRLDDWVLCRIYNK
# Summary of the method: as §1
# [1] = target: T4, GST-ANAC092(1-285) full length (Arabidopsis thaliana, UniProt Q9FKA0 1-285)
# T4 sequence: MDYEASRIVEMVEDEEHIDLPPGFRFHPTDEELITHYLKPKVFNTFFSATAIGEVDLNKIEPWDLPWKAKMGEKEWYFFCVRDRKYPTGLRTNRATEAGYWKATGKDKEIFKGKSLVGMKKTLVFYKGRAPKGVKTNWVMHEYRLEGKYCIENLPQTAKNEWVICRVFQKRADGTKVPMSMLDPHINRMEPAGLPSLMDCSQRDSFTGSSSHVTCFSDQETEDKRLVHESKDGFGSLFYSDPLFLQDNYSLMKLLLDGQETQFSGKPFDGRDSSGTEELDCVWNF
# Summary of the method: as §1
# GST-NST2(1-184) = target: T5, GST-NST2(1-184) (Arabidopsis thaliana, UniProt Q9M274 1-184)
# T5 sequence: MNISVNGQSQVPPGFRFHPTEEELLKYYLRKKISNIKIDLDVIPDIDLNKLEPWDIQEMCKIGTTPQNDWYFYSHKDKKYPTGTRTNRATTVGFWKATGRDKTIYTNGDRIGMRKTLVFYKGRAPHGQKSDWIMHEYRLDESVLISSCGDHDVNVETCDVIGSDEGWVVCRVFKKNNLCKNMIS
# Summary of the method: as §1
# GST-NTL8 NAC domain = target: T6, GST-NTL8 NAC domain (Arabidopsis thaliana, UniProt Q9XIN7 14-156)
# T6 sequence: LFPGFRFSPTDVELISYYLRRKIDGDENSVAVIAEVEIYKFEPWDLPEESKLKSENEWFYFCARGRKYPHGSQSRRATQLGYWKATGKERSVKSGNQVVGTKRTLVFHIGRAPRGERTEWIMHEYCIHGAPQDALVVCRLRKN
# Summary of the method: as §1
# GST-SND1(1-203) = target: T7, GST-SND1(1-203) (Arabidopsis thaliana, UniProt Q9LPI7 1-203)
# T7 sequence: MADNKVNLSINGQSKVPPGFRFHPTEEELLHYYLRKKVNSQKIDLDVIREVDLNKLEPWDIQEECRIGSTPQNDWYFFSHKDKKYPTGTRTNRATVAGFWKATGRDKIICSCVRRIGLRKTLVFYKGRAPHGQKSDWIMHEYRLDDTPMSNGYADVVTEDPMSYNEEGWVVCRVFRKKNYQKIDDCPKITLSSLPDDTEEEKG
# Summary of the method: as §1
# GST-VND3 NAC domain = target: T8, GST-VND3 NAC domain (Arabidopsis thaliana, UniProt Q9FH59 12-162)
# T8 sequence: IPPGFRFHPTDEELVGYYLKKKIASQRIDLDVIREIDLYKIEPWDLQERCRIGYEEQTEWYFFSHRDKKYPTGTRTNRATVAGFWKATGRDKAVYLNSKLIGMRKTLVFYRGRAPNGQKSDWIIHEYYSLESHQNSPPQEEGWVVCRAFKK
# Summary of the method: as §1
# GST-VND7 NAC domain = target: T9, GST-VND7 NAC domain (Arabidopsis thaliana, UniProt Q9C8W9 9-158)
# T9 sequence: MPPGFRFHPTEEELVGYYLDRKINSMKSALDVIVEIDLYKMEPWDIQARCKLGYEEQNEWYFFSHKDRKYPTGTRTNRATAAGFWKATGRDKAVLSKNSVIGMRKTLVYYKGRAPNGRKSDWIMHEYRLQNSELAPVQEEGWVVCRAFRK
# Summary of the method: as §1
# GST-NAP(1-166) = target: T10, GST-NAP(1-166) (Arabidopsis thaliana, UniProt O49255 1-166)
# T10 sequence: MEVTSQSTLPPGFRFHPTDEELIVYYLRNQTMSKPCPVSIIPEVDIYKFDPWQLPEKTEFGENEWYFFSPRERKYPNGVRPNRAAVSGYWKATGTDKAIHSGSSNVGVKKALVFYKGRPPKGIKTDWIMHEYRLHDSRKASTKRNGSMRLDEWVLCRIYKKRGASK
# Summary of the method: as §1
# GST-ANAC019 NAC domain = target: T11, GST-ANAC019 NAC domain (Arabidopsis thaliana, UniProt Q9C932 14-162)
# T11 sequence: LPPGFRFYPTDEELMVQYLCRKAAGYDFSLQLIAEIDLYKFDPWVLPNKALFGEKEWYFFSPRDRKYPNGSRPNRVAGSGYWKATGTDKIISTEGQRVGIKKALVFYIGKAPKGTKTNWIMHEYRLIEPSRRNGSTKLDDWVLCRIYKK
# Summary of the method: as §1
Sequence,binding signal (GST-ANAC092(1-176)),binding signal (GST-NTL6(1-168)),binding signal (GST-ANAC055(1-171)),binding signal (GST-ATAF1 NAC domain),binding signal [1],binding signal (GST-NST2(1-184)),binding signal (GST-NTL8 NAC domain),binding signal (GST-SND1(1-203)),binding signal (GST-VND3 NAC domain),binding signal (GST-VND7 NAC domain),binding signal (GST-NAP(1-166)),binding signal (GST-ANAC019 NAC domain)
AAGCAACA,0.387 E-score,0.333 E-score,0.134 E-score,0.0645 E-score,0.405 E-score,0.342 E-score,0.194 E-score,0.439 E-score,0.0696 E-score,0.146 E-score,,
AAGCAAAC,0.331 E-score,0.359 E-score,0.194 E-score,0.137 E-score,0.355 E-score,0.31 E-score,0.336 E-score,0.401 E-score,0.181 E-score,0.206 E-score,0.119 E-score,
ATTGCTTG,0.355 E-score,0.228 E-score,0.115 E-score,,0.408 E-score,0.296 E-score,0.143 E-score,0.406 E-score,0.223 E-score,0.218 E-score,,0.19 E-score
CTTACTTC,0.272 E-score,0.413 E-score,0.191 E-score,0.209 E-score,0.325 E-score,0.267 E-score,0.4 E-score,0.387 E-score,0.209 E-score,0.23 E-score,,0.227 E-score
GCAAGAAA,0.295 E-score,0.306 E-score,0.0836 E-score,0.189 E-score,0.401 E-score,0.201 E-score,0.229 E-score,0.307 E-score,0.12 E-score,0.0827 E-score,,
GTAACTTA,0.271 E-score,0.375 E-score,0.185 E-score,0.233 E-score,0.357 E-score,0.306 E-score,0.229 E-score,0.43 E-score,0.195 E-score,0.141 E-score,0.133 E-score,

# Reference: publication PMC4081100, “A DNA-binding-site landscape and regulatory network analysis for NAC transcription factors in Arabidopsis thaliana”
